Shown is part of a subset that was picked to be rich in hits.
Tgondii IFNg: T. gondii growth inhibition with IFN-gamma, primary screen, cell-based; Toxoplasma gondii growth in IFN-gamma-treated host cells; hits give low values; activity change, negative = inhibition, % (no concentration beside the values); hit rate 3.8% among 69,000; in the data active = activity change below about -70%, passing the limit was not always enough;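 also: host cells are HeLa cells infected with Toxoplasma gondii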
Of the large screens only hits and unclear results are named; the others gave an inactive call; ! = not confirmed by another sample.

NC(=O)c1cc(-c2ccccc2)sc1NC(=O)c1cccs1	Tgondii IFNg -82.9
Cc1ccc(CNC(=O)c2ccc(-c3nc(CN4CCc5ccccc54)c(C)o3)cc2)o1	none
Cc1onc(-c2c(F)cccc2Cl)c1C1=NCCO1	none
Cc1ccc(-c2coc(-c3ccc(NC(=O)Nc4ccc(F)cc4F)cc3)n2)c(C)c1	none
N#Cc1c(N)sc(=S)c2c1CCCC2	none
CC(C)(C)c1ccc(C(=O)N2CCCn3c2nc2ccccc2c3=O)cc1	none
O=C(O)CNc1ccccc1C(=O)NCCc1cccc(F)c1	none
Cc1nc(NC(C)C)nc2c1CN(Cc1ccc(F)cc1)CC2	none
CO[C@H]1CN(C)C(=O)c2cc(NC(=O)c3nc4ccccc4s3)ccc2OC[C@@H](C)NC[C@H]1C	none
Cc1c(C)n(C(=O)CN2CCN(C(=O)c3ccco3)CC2)c2ccccc12	none
Cc1ccc(C(=O)Nc2ccc(-c3nc(Cn4nc(C)cc4C)c(C)o3)cc2)cc1	none
COC(=O)C1=C(C)NC(C)=C(C(=O)NCCCN2CCC(c3ccccc3)(c3ccccc3)CC2)C1c1ccc([N+](=O)[O-])cc1 (stereo not drawn)	Tgondii IFNg -75.8
CO[C@@H]1CN(C)C(=O)c2cc(NC(=O)c3nc4ccccc4s3)ccc2OC[C@@H](C)NC[C@H]1C	none
N#Cc1ccc(-c2ccc([C@H]3[C@@H](CO)N4C(=O)CNC[C@@H]34)cc2)cc1	none
O=C(c1cccc(F)c1)N1CCc2c([nH]c3ccccc23)C1c1cccnc1 (stereo not drawn)	Tgondii IFNg -96
CCCN1CCCN(c2ccnc(C(=O)NCc3ccncc3)c2)CC1	none
COc1cccc(CNC(=O)[C@@H]2[C@@H](CO)[C@@H]3Cn4c(cccc4=O)[C@H]2N3C(=O)C2CCCC2)c1	none
CCOC(=O)c1nc(NCCCN2CCN(Cc3ccccc3)CC2)c2ccccc2n1	none
CN1C(=O)c2cc(NC(=O)C3CCOCC3)ccc2OC[C@H]2O[C@@H](CC(=O)NCc3ccccc3F)CC[C@@H]21	none
CCCc1cc(=O)n2[nH]c(C(F)(F)F)c(-c3ccc(OC)cc3)c2n1	none
CCN(CC)CCOC(=O)c1ccc(N)cc1	none
O=C(CC(Sc1ccc(Cl)cc1)c1ccc(Cl)cc1)c1ccccc1 (stereo not drawn)	Tgondii IFNg -112
Cc1cccc(-c2ccc(C3[C@@H]4CN(C(=O)c5ccncc5)C[C@H]3N4)cc2)c1 (stereo partly drawn)	none
C/C=C/c1ccc([C@H]2[C@H](CO)N(C(C)=O)[C@H]2CN(CC)C(=O)CN(C)C)cc1	none
CC(=O)Nc1ccc(CN2CCc3c([nH]c4ccccc34)C2c2ccccc2C)s1 (stereo not drawn)	none
O=C(NC1CCN(CCCCC2(C(=O)NCC(F)(F)F)c3ccccc3-c3ccccc32)CC1)c1ccccc1-c1ccc(C(F)(F)F)cc1	Tgondii IFNg -74
Cc1ccc(S(=O)(=O)Nc2ccc3c(c2)C(=O)N([C@@H](C)CO)C[C@H](C)[C@@H](CN(C)S(=O)(=O)c2cccs2)OCCCC[C@@H](C)O3)cc1	Tgondii IFNg -90
COc1ccccc1-c1nnc(CC(=O)O)o1	none
Cc1ccc(S(=O)(=O)Nc2ccc3c(c2)CCC(=O)N3CC(C)C)c(C)c1	Tgondii IFNg -86
COc1cccc(NC(=O)C2CN(C(=O)c3snnc3C)C2)c1	none
CN1C(=O)CCc2cc(NS(=O)(=O)c3ccc(Cl)c(Cl)c3)ccc21	Tgondii IFNg -87
O=C(C[C@@H]1CC[C@H]2[C@@H](COC[C@@H](O)CN2Cc2cc(F)cc(F)c2)O1)Nc1nccs1	none
Cc1noc(C)c1S(=O)(=O)N(C)C[C@@H]1OCCCC[C@H](C)Oc2ccc(NC(=O)CCC(F)(F)F)cc2C(=O)N([C@@H](C)CO)C[C@H]1C	none
CCc1nc(N2[C@@H](C#N)[C@H](c3ccccc3-c3ccccc3C)[C@@H]2CO)sc1C	none
CCC(=O)N1CCC2(CC1)CC(CC(=O)Nc1cccnc1)c1ccccc1O2 (stereo not drawn)	none
CCCn1cc(C(=O)N(Cc2ccccc2F)C(C)CC)c(C)n1 (stereo not drawn)	none
COc1cccc(NC(=O)Nc2ccc3c(c2)C(=O)N(C)C[C@@H](OC)[C@@H](C)CN[C@H](C)CO3)c1	none
OCCN1CCN(CC/C=C2/c3ccccc3Sc3ccc(C(F)(F)F)cc32)CC1	Tgondii IFNg -77
CC(C)(C)c1csc(NC(=O)Nc2ccc(Cl)cc2)n1	Tgondii IFNg -103
CCn1c(=O)n(CC)c2cc(C(=O)N3CCN(Cc4ccccn4)CC3)ccc21	none
C[C@H](CO)N1C[C@H](C)[C@H](CN(C)Cc2ccncc2)OCCCC[C@H](C)Oc2ccc(NS(=O)(=O)c3ccc(Cl)cc3)cc2C1=O	none
CCCCc1nc(-c2nccn2CCc2cnc[nH]2)c(Cl)[nH]1	none
COc1ccc(-c2nc(Cn3c(=O)c4cccnc4n(-c4ccccc4)c3=O)c(C)o2)cc1	none
Cc1cccc(NC(=O)C(=O)NCCc2csc(-c3ccc(F)cc3)n2)c1	none
NC(=O)C1CCN(C(=O)C2CC=CCC2C(=O)O)CC1 (stereo not drawn)	none
COc1ccc2c3c(n(C)c2c1)[C@H](CO)N(C(=O)Nc1ccc(F)cc1)CC31CCN(S(=O)(=O)c2cccc(C)c2)CC1	Tgondii IFNg -74.1
CCCc1cc(=O)[nH]c(SCC(=O)N2CCN(c3ccccc3OC)CC2)n1	none
CCN1C(=O)N(Cc2cccc(OC)c2)C(=O)C12CCN(Cc1cc3ccccc3s1)CC2	Tgondii IFNg -90.1
COc1cc(OC)nc(-c2cccc(NC(C)=O)c2)n1	none
COc1ccc(C2CCCN2Cc2nc3ccccc3n2C)cc1OC (stereo not drawn)	none
C[C@@H]1CCCCO[C@@H](CN(C)Cc2ccc(Cl)c(Cl)c2)[C@@H](C)CN([C@H](C)CO)C(=O)c2cc(NS(=O)(=O)c3cccs3)ccc2O1	none
CCNC(=O)c1sc2cc(C)ccc2c1Cl	none

Assay outcomes as filed in PubChem.
